Assay results published in PubChem BioAssay AID1850 (Southern Research Specialized Biocontainment Screening …, 2009).
Among all 310,000 compounds or so, about 1,000 (0.32%) were called active. The list is a sample of the results. Potency and affinity values are given separately. Unmarked numbers belong to inactive results. How the calls were made is not given here.

experiment: Inhibition of PhoP regulon, Salmonella typhi GFP reporter cells, confirmation, 4 h (AID 1850); conditions: Salmonella Typhi PhoP-promoter GFP reporter, fluorescence, at 50 µM, hits give high values;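 further: 0% = induced wells with vehicle and 100% = uninduced wells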

Row | SMILES | inhibition [%]
1 | O=C(CCC1CCCN(C(=O)c2cccc(F)c2)C1)N1CCN(c2ccccn2)CC1 (stereo not given) | -7.6
2 | O=C(CCNS(=O)(=O)c1ccccc1)OCC(=O)c1ccc(Br)cc1 | -3.69
3 | COc1ccc(C2N(c3ccccc3)CCN2c2ccccc2)cc1O | -8.63
4 | COc1ccccc1Cn1c(CCCO)nc2ccccc21 | 1.55
5 | Oc1ccc(Cl)cc1CNn1cnnc1 | 9.93
6 | Oc1ccc(Cl)cc1CNCc1ccc(Cl)cc1 | 12.4
7 | CCOc1ccc(S(=O)(=O)NC(C)C(=O)NCc2ccccn2)cc1 (stereo not given) | -3.4
8 | COc1ccc(/C=C/C2=CCN(C)CC2)cc1 | 17.2
9 | OC(CN1CC=C(/C=C/c2ccc(Br)cc2)CC1)c1ccccc1 (stereo not given) | -9.93
10 | CCOc1ccc(S(=O)(=O)N2CCN(C(=O)c3ccncc3)CC2)cc1 | -2.75
11 | CC1CN(C(=O)CCC(=O)NCc2ccccc2)c2ccccc2S1 (stereo not given) | 6.38
12 | OC(CNCC1CCCO1)Cn1c2ccc(Br)cc2c2cc(Br)ccc21 (stereo not given) | -0.49
13 | OC(CNCC1CCCO1)Cn1c2ccccc2c2ccccc21 (stereo not given) | 14.3
14 | NC(=O)Cn1c(=O)n(CC(=O)N2CCCCC2)c(=O)c2sccc21 | 2.84
15 | COc1ccc2[nH]c(C)c(CCNC(=S)Nc3ccccc3OC)c2c1 | -5.5
16 | Cc1[nH]c2ccc(OC(F)(F)F)cc2c1CCNCc1cccc([N+](=O)[O-])c1 | 6.4
17 | COc1ccc(CNCCc2c(C)[nH]c3ccc(OC(F)(F)F)cc23)c(OC)c1 | -3.23
18 | COc1ccc2[nH]c(C)c(CCNCc3cc(OC)c(OC)c(OC)c3)c2c1 | 7.48
19 | O=C(CN1CCC(C(O)(c2ccccc2)c2ccccc2)CC1)Nc1cc(Cl)ccc1Cl | -20
20 | COc1ccccc1C(=O)NC(=O)Nc1nc(-c2ccccc2)cc(C(F)(F)F)n1 | 2.17

Row | SMILES | inhibition [%]
21 | COc1cc(/C=C/C(=O)O)ccc1O | 10.8
22 | C/C=C/c1ccc(O)c(OC)c1 | 1.57
23 | C/C(=N\Nc1nc(C)cc(-c2ccccc2)n1)c1ccc(O)cc1 | -2.43
24 | Cc1cccc(C)c1NC(=O)CN(C)C(=O)c1ccc2nc[nH]c2c1 | 1.29
25 | Cc1ccc(C(=O)NCC(C)NC(=O)c2ccc(C)c([N+](=O)[O-])c2)cc1[N+](=O)[O-] (stereo not given) | -3.75
26 | CCOC(=O)c1ccc(-c2ccc(C3Nc4ccccc4C(=O)N3O)o2)cc1 (stereo not given) | -7.99
27 | O=C1c2ccccc2NC(c2ccc(-c3cccc([N+](=O)[O-])c3)o2)N1O (stereo not given) | -4.04
28 | CCN1CCN(c2ccc(S(=O)(=O)N3CCCCC3)cc2NC(=O)c2ccccc2)CC1 | -7.27
29 | CSC(=NS(=O)(=O)c1ccc(C)cc1)SC | 2.62
30 | CCC(C)(C)NC(=O)CN(CC1CCCO1)C(=O)CCC(=O)Nc1nccs1 (stereo not given) | 1.73
31 | CCOC(=O)C1CCN(c2cc3c(cc2NC(=O)c2ccccc2F)n(C)c(=O)n3C)CC1 | -6.44
32 | O=C(O)c1cn(-c2ccc(F)c(F)c2)c2c(F)c(F)c(F)c(F)c2c1=O | -8.9
33 | CCN(CC)CCCNC(=O)c1c(O)c2cc(F)cc3c2n(c1=O)C(C)CC3 (stereo not given) | -12.5
34 | CCOC(=O)c1cn(CC2CC2)c2cc(F)c(F)cc2c1=O | -1.36
35 | CC1CCc2cc(F)cc3c(O)c(C(=O)NCCN(C)C)c(=O)n1c23 (stereo not given) | -11.2
36 | C[n+]1ccccc1/C=C/c1ccc(F)c(F)c1 | -2.41
37 | N#Cc1ccccc1OCC(O)CS(=O)(=O)c1ccccc1 (stereo not given) | 8.05
38 | Cc1ccc(NNC(=O)c2cc(C(C)(C)C)nn2Cc2ccccc2)cc1 | 1.12
39 | Cc1cc(C)cc(NS(=O)(=O)c2csc(C(N)=O)c2)c1 | -4.13
40 | N#Cc1c(C(F)(F)F)cc(Cc2ccccc2)nc1SCC(=O)NCC(=O)O | -9.26

Row | SMILES | inhibition [%]
41 | Cc1ccc2oc(=O)c3cc(C(=O)NCCCN4CCc5ccccc5C4)sc3c2c1 | -1.04
42 | Cc1c(OCC(=O)N[C@@H](Cc2c[nH]c3ccccc23)C(=O)O)ccc2c1oc(=O)c1ccccc12 | 4.69
43 | CCOC(=O)C1CCCN(C(=O)c2ccc3nc(-c4ccccc4)c(-c4ccccc4)nc3c2)C1 (stereo not given) | 5.36
44 | CCCc1nc2sc(C(=O)OCC)c(N)c2c2c1COC(C)(C)C2 | 0.3
45 | O=C(CSc1nccc(=O)[nH]1)Nc1ccc(Br)c(Cl)c1 | 4.82
46 | CCN(CC)C(=O)CSc1nc(COc2ccccc2)nc2ccccc12 | -0.33
47 | CC[C@@H](C)[C@H](CN[C@H](CNC)[C@@H](C)O)NCCc1ccc(OC)cc1 | 4.36
48 | CC[C@H](C)[C@@H](CNC)NC[C@@H](Cc1ccc(O)cc1)NCC(C)(C)C | 4.52
49 | O=C(O)CCCC(=O)NCCCCc1ccccc1 | -10.7
50 | CCCCCSc1cc(OC)c(CCN(C)C)cc1OC | 11.2
51 | CNCCc1ccc(OC)c(OC)c1 | 10.9
52 | CCCCCCSc1cc(-c2nc3cc(C)ccn3c2NCCCC)ccc1OC | 0.7
53 | CCCCCSc1cc(O)c(C(CNC)C(C)C)cc1OC (stereo not given) | -3.45
54 | CCCCCSc1cc(OC)c(CCN)cc1OC | 15.9
55 | COc1cc2ccc3c(CCN(C)C)cc(OC)c(OC)c3c2cc1OC | 13.6
56 | Cc1ccccc1S(=O)Cc1ccc(C(=O)NC2CCN(Cc3ccccc3)CC2)o1 (stereo not given) | -1.02
57 | COCC1CCN(C(=O)C2CCC(=O)N(CCc3cccc(F)c3)C2)CC1 (stereo not given) | -0.82
58 | COc1cc(/C=N/N2CCN(c3ccc(Cl)cc3)CC2)cc(OC)c1OC(C)=O | -1.44
59 | CC(=O)N1CCN(c2ccc(NC(=O)c3cccc(Cl)c3)cc2)CC1 | 13.2
60 | O=C(CCS(=O)(=O)c1ccc(Cl)cc1)Nc1nc(-c2ccncc2)cs1 | -19.9
